In the library only some 6.3% were active in any assay of this set; here they are far more common.
tim10-1 inh – growth inhibitors of tim10-1 mutant yeast | S. cerevisiae tim10-1 ts strain growth, BacTiter-Glo, 24 h | 330,000 compounds, 2.2% hits | inhibition, % at 20 µM;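 active = inhibition of at least 40%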;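 note: mutant grown at 25 °C; 0% = DMSO wells with yeast and 100% = wells holding no yeast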
Mdm2 MdmX PPI – human Mdm2/MdmX binding inhibition; O15151+Q00987; SaOS-2 split-luciferase Mdm2/MdmX complementation, luminescence; inhibition, % at 8 µM; 330,000 compounds, 3% hits; AID 485346;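 active = inhibition of at least 50% at 8 µM in the primary screen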
MPTP block – inhibitors of mitochondrial permeability transition pore; isolated mouse mitochondria, Ca2+ swelling absorbance, 30 min; inhibition, % at 10 µM; 360,000 compounds, 1.4% hits; AID 602449;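 active = inhibition of 50% or more, scaled per plate between neutral and stimulator controls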;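 note: 0% = DMSO wells given calcium and 100% = 1 mM EGTA wells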
tim23-1 inh – tim23-1 yeast growth inhibition | S. cerevisiae tim23-1 growth, BacTiter-Glo luminescence, 24 h | 330,000 compounds, 1.3% hits | inhibition, % at 20 µM | AID 463212;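 active = growth inhibition of the mutant yeast at or above 50%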;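 note: temperature-sensitive mutant grown at 25 °C; plate controls were DMSO-treated mutant yeast for no effect and medium wells lacking yeast for full effect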
TIM10 inh – inhibits growth of TIM10 yeast strain; S. cerevisiae TIM10 strain growth, BacTiter-Glo luminescence, 24 h; inhibition, % at 10 µM; 330,000 compounds, 1.4% hits; AID 463195;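 active = inhibition of 40% or more at the single tested concentration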;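 note: wild-type TIM10 isogenic control strain grown at permissive 25 °C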
tim10-1 conf – confirmation of tim10-1 mutant yeast growth inhibitors. inhibition, % at 20 µM. shares compounds with tim10-1 inh. S. cerevisiae tim10-1 ts strain growth, BacTiter-Glo, 24 h. 7,400 compounds, 56% hits;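 active = inhibition of yeast growth at or above a set limit in either of two repeat tests at 20 µM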;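 note: tim10-1 mutant grown at permissive 25 °C to find synthetic lethal compounds; 0% = DMSO yeast wells and 100% = medium wells without yeast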
* = called active by the depositor.

Screening CC(=O)NCCNc1nc2cc(-c3cccc(Cl)c3)sc2c(=O)n1C returned MPTP block 1.
Screening COc1ccccc1NC(CC(=O)c1ccccc1)C(=O)OCC(=O)c1ccc(Br)cc1 (stereo unspecified) returned tim10-1 inh 45*, Mdm2 MdmX PPI -14, MPTP block 0, tim23-1 inh 40, TIM10 inh 15 and tim10-1 conf 37*.
`CCC(=O)N1CCC1(C)C(=O)Nc1ccc(OC(F)F)cc1` (stereo unspecified) gave MPTP block -2.
`CCOc1ccccc1/C=C/C(=O)c1ccc(Cl)cc1` gave tim10-1 inh 28, Mdm2 MdmX PPI 11, MPTP block 2, tim23-1 inh 22 and TIM10 inh 11.
CC1(C)OC(=O)C2=C(C[C@@H](CCc3ccccc3)O[C@H]2C2CCCC2)O1 was read as MPTP block 1.
`O=C(COC(=O)c1ccc2[nH]c3c(c2c1)CCCC3)Nc1ccccc1Cl` gave tim10-1 inh 7, Mdm2 MdmX PPI 29, MPTP block 0, tim23-1 inh -4 and TIM10 inh -16.
`CC1Nc2ncnc(N3CCc4ccccc4C3)c2N(Cc2ccccc2)C1=O` (stereo unspecified) gave MPTP block 1.
For CCOC(=O)N(C)c1c(CC)nc2c(OCc3ccc(Cl)cc3)cccn12 the results were MPTP block -2.
For CC(C)CC(COCc1cccc(Cl)c1)N1CCN(C(=O)c2ccc(C(F)(F)F)cc2)CCC1=O (stereo unspecified) the results were tim10-1 inh 49*, Mdm2 MdmX PPI 7, MPTP block -1, tim23-1 inh 28, TIM10 inh 23 and tim10-1 conf 25.
CC(C)OC(=O)CSc1nnc(-c2cnccn2)n1-c1ccc(Cl)cc1 was read as tim10-1 inh 41*, Mdm2 MdmX PPI 6, MPTP block 2, tim23-1 inh 25, TIM10 inh 11 and tim10-1 conf 21.
CC1(C(=O)NS(=O)(=O)c2ccc(Cl)cc2)CCN1C(=O)CCc1cccs1 (stereo unspecified) was read as MPTP block 1.
`Cc1cc(C)c(Cn2cnc3ccccc32)c(C)c1` gave tim10-1 inh 43*, Mdm2 MdmX PPI 5, MPTP block -2, tim23-1 inh 40, TIM10 inh 26 and tim10-1 conf 20.
For CCCN1C(=O)/C(=N\OCC(=O)NC23CC4CC(CC(C4)C2)C3)c2ccccc21 the results were tim10-1 inh 42*, Mdm2 MdmX PPI 19, MPTP block 4, tim23-1 inh 47, TIM10 inh 19 and tim10-1 conf 22.
For Cc1ccc(-c2csc3nc4c5ccccc5c(NCCCN5CCOCC5)nn4c(=O)c23)cc1 the results were tim10-1 inh 43*, Mdm2 MdmX PPI 37, tim23-1 inh 18, TIM10 inh -1 and tim10-1 conf 39*.
COc1cccc(-c2nn(-c3ccccc3)cc2CN(C)C(C)c2ccncn2)c1 (stereo unspecified) was read as tim10-1 inh 44*, Mdm2 MdmX PPI -23, MPTP block 1, tim23-1 inh 33, TIM10 inh 16 and tim10-1 conf 22.
NC(=O)C1CCN(C2CC(=O)N(c3ccc(F)c(Cl)c3)C2=O)CC1 (stereo unspecified) was read as tim10-1 inh 53*, Mdm2 MdmX PPI 17, MPTP block -2, tim23-1 inh 45, TIM10 inh 35 and tim10-1 conf 50*.
Screening N#Cc1cc(-c2ccccc2)nc(NN)n1 returned tim10-1 inh 29, Mdm2 MdmX PPI 45, MPTP block 0, tim23-1 inh 30 and TIM10 inh 23.
`N/C(=N\OC(=O)C1CCCCC1)c1cccnc1` gave tim10-1 inh 33, Mdm2 MdmX PPI 27, MPTP block -2, tim23-1 inh 23 and TIM10 inh -2.
`O=C(/C=C/c1cccnc1)c1ccc(F)c(F)c1` gave tim10-1 inh 40*, Mdm2 MdmX PPI 22, MPTP block 0, tim23-1 inh 33, TIM10 inh 18 and tim10-1 conf 26.

High-throughput results (PubChem)
